For 87 sequences, binding signal results are on record in paper PMC10668032, “Altered binding affinity of SIX1-Q177R correlates with enhanced WNT5A and WNT pathway effector expression in Wilms tumor”.

The full ranking holds about 33,000 sequences; the median of “e-score” is about -0.05, and the highest 2% start at about 0.38. This is one part of a sample in which the highest values are shown more often than they occur.

In the assay the target is T1, SIX1-Q177R homeodomain (human, UniProt Q15475 108-198, Q177R).
T1 sequence: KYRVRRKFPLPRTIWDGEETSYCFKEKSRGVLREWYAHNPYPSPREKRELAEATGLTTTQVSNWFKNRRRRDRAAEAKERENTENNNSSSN
The assay can be described thus: universal protein binding microarray; Universal all-10-mer PBM (8x60K, AMADID 030236), 300 nM GST-tagged protein, Alexa Fluor 488 anti-GST; buffer, salt, pH and temperature not stated (as in Berger); high values mean tight binding. The settings on record: protein: ivt; tags: N-terminal GST; dsDNA, one strand shown. The method in brief: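 Duplicate protein binding microarrays (universal 'all 10-mer', 8×60K format) were incubated with GST-tagged homeodomains at 300 nM final concentration. Binding was quantified as 8-mer E-scores with the Universal PBM Analysis Suite.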
For AGGTGTCC, the binding signal came out at 0.464 ± 0.0052 E-score.

As for ACACTCCG, the binding signal came to 0.3884 ± 0.00235 E-score.

Consider CACCTAGA, for which the binding signal amounted to 0.276 ± 0.00873 E-score.

Take CAGTCGGG: the binding signal is 0.196 ± 0.029 E-score.

Take CACTACTC: the binding signal worked out at 0.21 ± 0.00852 E-score.

Regarding GCACCCAA, the binding signal is 0.154 ± 0.0464 E-score.

As to CGTCCTAC, the binding signal worked out at 0.182 ± 0.018 E-score.

For the sequence CACACGGC, the binding signal turned out to be 0.161 ± 0.0205 E-score.

In the case of ACCAGTAC, the binding signal came to 0.151 ± 0.0205 E-score.

For the sequence AGTGGATC, the binding signal was determined as 0.216 ± 0.0109 E-score.

Take GTATCCAC: the binding signal stood at 0.287 ± 0.00341 E-score.

With ACAATACA, the binding signal worked out at 0.194 ± 0.0158 E-score.

On to AGAGTGTA, for which the binding signal was determined as 0.424 ± 0.0108 E-score.

AACACCTA: the binding signal worked out at 0.444 ± 0.00846 E-score.

Turning to CAACTACA, the binding signal was found to be 0.2474 ± 0.00148 E-score.

On to AGTACACA, for which the binding signal turned out to be 0.253 ± 0.0191 E-score.

As for ACAAGGGT, the binding signal is 0.21 ± 0.00286 E-score.

As to CTGGATAC, the binding signal was 0.222 ± 0.0101 E-score.

Turning to TCGATACA, the binding signal was 0.198 ± 0.0102 E-score.

Turning to AATCTACA, the binding signal amounted to 0.22 ± 0.0213 E-score.

Take AGTGTGTG: the binding signal was 0.197 ± 0.0254 E-score.

As for GTATTCTA, the binding signal turned out to be 0.1741 ± 0.00132 E-score.

On to ACTAGCAC, for which the binding signal stood at 0.194 ± 0.00984 E-score.

In the case of AAACCTGG, the binding signal worked out at 0.169 ± 0.0219 E-score.

GGGGACAC: the binding signal was found to be 0.41 ± 0.0266 E-score.

In the case of CAGGTGTC, the binding signal stood at 0.474 ± 0.0095 E-score.

Take ATCCACAC: the binding signal was determined as 0.297 ± 0.0245 E-score.

As for AATGGGTG, the binding signal is 0.281 ± 0.0496 E-score.

For the sequence CCCCAAGA, the binding signal was determined as 0.156 ± 0.0279 E-score.

GGCGTTAC: the binding signal came out at 0.154 ± 0.00446 E-score.

With TGTGAACA, the binding signal is 0.327 ± 0.0228 E-score.

Regarding CACGCTTC, the binding signal was 0.24 ± 0.0251 E-score.

For the sequence CCTTTACA, the binding signal turned out to be 0.242 ± 0.0698 E-score.

Take CTGGGGTA: the binding signal stood at 0.194 ± 0.0256 E-score.

CACTTCCA: the binding signal was 0.202 ± 0.0394 E-score.

Consider GACACTGA, for which the binding signal turned out to be 0.403 ± 0.0214 E-score.

Take GAACACCC: the binding signal was determined as 0.4707 ± 0.00185 E-score.

Take CATAACAC: the binding signal was 0.426 ± 0.00624 E-score.

Consider GGTGTGAC, for which the binding signal came out at 0.435 ± 0.0199 E-score.

On to CCCCACCG, for which the binding signal stood at 0.228 ± 0.054 E-score.

As to CACCTCGG, the binding signal worked out at 0.269 ± 0.00615 E-score.

As for CCAGACAC, the binding signal turned out to be 0.37 ± 0.0149 E-score.

On to GCTCACAC, for which the binding signal was 0.276 ± 0.0114 E-score.

Take CACCTGCC: the binding signal was found to be 0.225 ± 0.0171 E-score.

Take AACACCAG: the binding signal is 0.4653 ± 0.00151 E-score.

On to AAAAGTGT, for which the binding signal is 0.274 ± 0.0858 E-score.

With GTGTAGCA, the binding signal worked out at 0.425 ± 0.0131 E-score.

In the case of TGCGTACA, the binding signal came out at 0.18 ± 0.00951 E-score.

As for CCTACGCA, the binding signal is 0.17 ± 0.0129 E-score.

For the sequence GTGTCCTA, the binding signal was determined as 0.4 ± 0.0124 E-score.

Consider ACGCCACG, for which the binding signal was determined as 0.171 ± 0.0126 E-score.

Take TGTCAGAA: the binding signal was 0.183 ± 0.0293 E-score.

For the sequence GTCCACAC, the binding signal was determined as 0.211 ± 0.0298 E-score.

Consider GACACACC, for which the binding signal was 0.422 ± 0.0192 E-score.

As for GTGGAGTA, the binding signal was 0.29 ± 0.0112 E-score.

With CAACACGA, the binding signal worked out at 0.328 ± 0.0204 E-score.

Consider GCTGAACA, for which the binding signal is 0.169 ± 0.0308 E-score.

As for CCCCAAGC, the binding signal came to 0.228 ± 0.0222 E-score.

On to GTATCCGA, for which the binding signal amounted to 0.312 ± 0.0026 E-score.

ACTTCTTA: the binding signal amounted to 0.183 ± 0.0236 E-score.

Regarding ACCCTACC, the binding signal was 0.193 ± 0.0205 E-score.

In the case of ACGACCCC, the binding signal came to 0.244 ± 0.0306 E-score.

With CCATGGAA, the binding signal amounted to 0.156 ± 0.015 E-score.

Consider ACGTGTCG, for which the binding signal was 0.383 ± 0.00518 E-score.

With ACGCCCGA, the binding signal worked out at 0.17 ± 0.0302 E-score.

In the case of CAAGGGTA, the binding signal came to 0.19 ± 0.0194 E-score.

Regarding AGGCACAC, the binding signal is 0.203 ± 0.0019 E-score.

Consider AGGTGCAC, for which the binding signal was 0.264 ± 0.00684 E-score.

In the case of GATCACAC, the binding signal came to 0.324 ± 0.0116 E-score.

Regarding ACCTGGGG, the binding signal came to 0.21 ± 0.0103 E-score.

GTGTCAAA: the binding signal was determined as 0.4527 ± 0.00139 E-score.

Regarding CGTTGGTA, the binding signal worked out at 0.151 ± 0.00584 E-score.

As to CGGATCCA, the binding signal turned out to be 0.232 ± 0.0264 E-score.

For the sequence CTGTGTCA, the binding signal is 0.256 ± 0.066 E-score.

Regarding AGTACCCG, the binding signal turned out to be 0.154 ± 0.00938 E-score.

On to AGGTGTTA, for which the binding signal worked out at 0.463 ± 0.00921 E-score.

With CGGTATCC, the binding signal was 0.325 ± 0.00938 E-score.

For CCCGAGTC, the binding signal came to 0.171 ± 0.0123 E-score.

On to ACACCGCA, for which the binding signal was determined as 0.4797 ± 0.00463 E-score.

As for AGGGGACA, the binding signal was found to be 0.179 ± 0.0364 E-score.

As to GCACCAAC, the binding signal was found to be 0.261 ± 0.0127 E-score.

Turning to ATTGGTGC, the binding signal is 0.1599 ± 0.00112 E-score.

CAACACCC: the binding signal is 0.456 ± 0.00535 E-score.

Consider AGAACACC, for which the binding signal stood at 0.459 ± 0.00494 E-score.

Regarding CCCTTCCC, the binding signal turned out to be 0.181 ± 0.0277 E-score.

As to ACTACCCG, the binding signal is 0.204 ± 0.0121 E-score.

Take GTTTCACA: the binding signal amounted to 0.161 ± 0.0356 E-score.
